MARV entry inh – blocks Marburg virus binding to or entry into cells. Potency, µM (series often up to 37.8 µM), hits mostly inhibitors. Marburg virus pseudotyped entry inhibition, cell reporter. actives 1.8% (n = 300,000). AID 540276; calls by dose curve; tested in HEK293 cells
Vaccinia Venus – inhibitors of vaccinia virus (Venus reporter); actives 0.46% (n = 330,000); Vaccinia virus Venus reporter expression, fluorescence; Potency, µM (titrated, usually from 36.5 µM), actives largely listed as inhibitors; calls by dose curve; tested in A549 cells; further: nearly all actives have a fitted effect of over 30% in size
HCV inh – HCV inhibition | Huh7.5.1 HCVcc-Cre infection, luciferase reporter, 44 h | Potency, µM (highest dose often 41.8 µM), usual class: inhibitors | actives 3.4% (n = 340,000) | AID 651820; active means well fitted inhibition curve with a large enough effect; inconclusive means small, poorly fitted or top-dose-only effect, or another doubt; inactive means no such curve, though single readings can be large or run the other way
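Antiviral activity was scored by luciferase reporter output from cells infected with HCVcc-Cre (~0.5 moi) in presence of compound, 44 h infection period, cells seeded 1,000/well 4 h prior.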
Lassa entry inh – inhibitors of Lassa virus binding or cell entry | Lassa virus pseudotype entry inhibition, cell reporter | Potency, µM (doses to about 37.9 µM), most hits filed as inhibitors | actives 1.2% (n = 300,000); calls by dose curve; tested in HEK293 cells; further: nearly all actives have a fitted effect of over 50% in size
VACV mCherry inh – vaccinia inhibition (mCherry reporter); Vaccinia virus mCherry reporter infection, fluorescence; Potency, µM (highest dose often 36.5 µM), actives largely listed as inhibitors; actives 0.63% (n = 310,000); calls by dose curve; tested in A549 cells; further: nearly all actives have a fitted effect of over 35% in size
Numbers stand for hits; . = inactive; ? = inconclusive; / = no result shown; ! = not active in a repeat; [ ] = another dose, or the depositor's remark. A selection: hits, their analogues and other compounds. The true share with any hit is near 4.6%.

SMILES	MARV entry inh	Vaccinia Venus	HCV inh	Lassa entry inh	VACV mCherry inh
COc1ccc(CC(=O)N2CCN(c3ccccc3F)CC2)cc1OC	?	.	11µM	?	.
O=C(c1ccco1)N(CCC(c1ccccc1)c1ccco1)Cc1ccccc1 (configuration not stated)	?	.	.	?	.
CCOc1cc(CNC2CCCC2)cc(Cl)c1OCc1ccccc1	?	?	13µM	?	.[1.46 µM]
O=C(O)c1cccc(N/N=C/c2cccc3ccccc23)c1	2µM	.	.	?	.
O=C(CSc1n[nH]c(-c2ccccc2)n1)NCCc1ccccc1	/	.	/	.	.
Cc1ccc(NC(=O)CSc2nc3ccccc3c(=O)n2CCC(=O)NC2CCCCC2)cc1C	/	.	/	.	?
O=C(C1CCCN(S(=O)(=O)c2ccc(Br)s2)C1)N1CCN(c2ccccc2)CC1 (configuration not stated)	?	.	10µM	?	.
Cc1cccc2c(N)c3c(nc12)N(C)CC3	/	.	.	/	.
CC1(C)NCCN2C(=O)CS[C@H]21	.	/	/	/	/
COc1ccc(/C=C/C(=O)N2CCc3c(cnc(C)c3CNC(=O)c3ccsc3)C2)cc1OC	/	.	/	/	.
COc1c(-c2coc3cc4c(cc3c2=O)CC(OC(C)=O)C(C)(C)O4)ccc2c1C=CC(C)(C)O2 (configuration not stated)	/	.	/	/	.
Cc1nn(C)c(C(=O)Nc2ccn(C34CC5CC(CC(C5)C3)C4)n2)c1[N+](=O)[O-]	?	?	.	?	.
O=C1N[C@H](Cc2ccccc2)COC(=O)[C@H](Cc2ccc(F)cc2)CC/C=C/C[C@H]1CC(=O)N(CCO)Cc1ccccc1	/	?	?	/	.
Oc1ccc(CN2CCC(Cc3ccccc3)CC2)c2cccnc12	?	?	?	2.82µM	.
O=C(O)c1cccc(N/N=C/c2ccc(F)c(F)c2)c1	?	.	.	4µM	.
CNC(=S)N/N=C/c1cccc(OCc2ccccc2F)c1	?	.	?	3.98µM	.
CCn1nc(C)cc1C(=O)NCC1Cc2cc(C)cc(-c3ccccc3C(=O)OC)c2O1 (configuration not stated)	/	.	/	/	.
Cn1ncc(S(=O)(=O)Cc2ccccc2)c(Br)c1=O	.	/	/	9.2µM	/
COC(=O)[C@@H]1CC[C@H](C)[C@@H](c2ccc(C)cc2)N1C(=O)c1ccc(/C=N/OC[C@H]2O[C@H](c3ccccc3)C=C[C@@H]2Oc2ccc(OC)cc2)cc1	.	/	/	/	/
COc1ccc(C[C@H]2CN3C(=NC[C@@H]3Cc3ccccc3)N2CCNC(=O)c2ccc(C)c(Br)c2)cc1	/	13µM	?	/	?
O=C(NCCC1=CCCCC1)c1ccc(Cl)c(S(=O)(=O)N2CCOCC2)c1	.	/	?	.	/
Nc1ccn([C@@H]2O[C@H](CO)[C@@H](O)[C@H]2O)c(=O)n1	/	.	.	/	.
Cc1cccn2c(CNCC3(c4ccccc4)CCCC3)c(C(=O)N3CCOCC3)nc12	8.91µM	.	.	?	.
c1ccc2c(c1)OCC(C1=NCCN1)O2 (configuration not stated)	?	.	.[8.37 µM]	2.59µM!	.
CCOC(=O)c1cc2c(=O)n3ccccc3nc2n(CCOC)c1=NC(=O)C(C)(C)C	.	/	?	.	/
SMILES	MARV entry inh	Vaccinia Venus	HCV inh	Lassa entry inh	VACV mCherry inh
COc1ccc([C@H]2C[C@@H](O)[C@H](n3cc(-c4ccc(F)cc4)nn3)CN2Cc2cccs2)cc1	8.87µM	/	/	/	/
Cn1nnnc1SCCNCc1ccc(OCc2ccc(Cl)cc2)cc1	.	.	/	.	.
Cc1nnc(SCC(=O)N2CC(=O)Nc3ccccc32)s1	.	.	.	.	.
C(=N\Nc1ccccn1)/c1c[nH]c2ccccc12	?	?	.	.	?
CC1=Nc2cc(C(=O)NC3CCCCC3)ccc2Sc2ccc(Cl)cc21	/	.[7.34 µM]	/	3.98µM	.[7.34 µM]
CN1CCN(C(c2ccc(Br)cc2)c2cc(Cl)c3cccnc3c2O)CC1 (configuration not stated)	?	?	7.9µM	?	?
CC1(C)CC(=O)C2=C(C1)NC(Nc1nc3ccccc3o1)=NC2c1cccnc1 (configuration not stated)	/	.	/	/	.
CC(C)(C)OC(=O)N1CCC(c2c(C(=O)N3CCCCC3)cnn2-c2ccc(Cl)cc2)CC1	/	.	/	?	.
CCN(CC)S(=O)(=O)c1ccc(C(C)NC(=O)Cc2c[nH]c3ccccc23)cc1 (configuration not stated)	.	.	.	2.6µM	.
CCN(CC)CCN(Cc1cc2cccc(C)c2[nH]c1=O)C(=S)Nc1ccccc1	?	.	?	.	.
Cc1nc(Nc2ccc(Cl)cc2)cc(-c2ccccc2)n1	.	.	/	?	.
Cc1nn(C(=O)c2c(F)cccc2F)c(C)c1S(=O)(=O)N1CCCCCC1	/	.	/	.	.
Cc1noc2ncnc(Sc3ccc(Br)cc3)c12	?	.	32µM	?	.
COc1cc(OC)c(/C=C/c2ccc3ccccc3[n+]2C)c(OC)c1	/	.	/	/	?
COc1cc(COCC(O)CN2CCN(CCN3C(=O)c4cccc5cccc(c45)C3=O)CC2)cc(OC)c1OC (configuration not stated)	?	?	3.55µM	.	.
OCCN1CCN(c2nc(-c3ccccc3O)nc3ccccc23)CC1	?	?	22µM	?	?
O=C1O[C@@H](N2CCN(C/C=C\c3ccccc3)CC2)c2ccccc21	.	/	/	/	/
COc1cc(=O)n2c(c1C(=O)NCc1ccco1)CCN(Cc1cccc(Cl)c1)CC2	/	.	/	/	.
CCc1ccc(C(=O)c2cnc3ccc(F)cc3c2S(=O)(=O)c2ccccc2)cc1	.	.	/	/	.
COc1cc2nc(N3CCCN(C)CC3)nc(Nc3ccncc3)c2cc1OC	/	?	/	/	.
CCOC(=O)C1=CN(Cc2cccc(F)c2)S(=O)(=O)N(CC)C1c1cccc(OC)c1 (configuration not stated)	/	.	.	/	.
COC(=O)c1ccc(/C=C2\Oc3ccccc3NC2=O)cc1	/	/	.	/	/
O=C1c2ccccc2NC(c2ccc(-c3cccc([N+](=O)[O-])c3)o2)N1O (configuration not stated)	?	?	.	?	12.6µM
C=CCNc1nc(NCc2ccccc2)c(C#N)c2c1CN(C)CC2	?	.	17.8µM	.	?
Cc1ccc(S(=O)(=O)CCSc2nc(C)cc(C)c2C#N)cc1	?	10µM	?	?	10µM
SMILES	MARV entry inh	Vaccinia Venus	HCV inh	Lassa entry inh	VACV mCherry inh
Cc1c(-c2ccccc2)c(=O)oc2cc(O)ccc12	/	/	.	/	/
CCc1cccc2c(C(=O)CSc3nnc(C4CC4)o3)c[nH]c12	/	/	5.62µM	/	/
COc1ccc(CC(=O)Nc2cccc(S(=O)(=O)N3CCCCCC3)c2)cc1OC	?	.	?	4.5µM	?
COC(=O)C1CCN(Cc2ccc3c(c2)CN(C(=O)c2cc(-c4ccc(C)o4)[nH]n2)CCO3)CC1	/	.	/	/	.
CC(=O)Nc1ccc(NC(=O)c2cc(-c3cc(C)cc(C)c3O)n[nH]2)cc1	/	/	8.9µM	/	/
CC1CCCC(C)N1C(=O)c1ccccc1Nc1ccc(SC(F)F)cc1 (configuration not stated)	11.6µM	/	2.82µM	?	/
O=C(C[n+]1ccncc1)c1cccc2ccccc12	/	.	/	/	.
COCCC(=O)NCC1Cc2cc(Cl)cc(-c3ccc4[nH]ccc4c3)c2O1 (configuration not stated)	/	.	/	/	.
O=C(Nc1ccc(Cl)c(Cl)c1)Nc1nnc(CSc2ccccc2)s1	10µM	.	?	3.55µM	.
Fc1ccccc1COc1ccc(/C=N/NC(=S)NCc2ccccc2)cc1	.	/	.	?	/
c1ccc(CN2CCC(Nc3nc(-c4cccs4)nc4ccccc34)CC2)cc1	12µM	/	?	?	/

Screening data (PubChem)
